Inconclusive results are not listed. A call without a number means that no potency is given here. The source made the active and inactive calls. Calls follow the shape of the dose curve; as a rule, active = well fitted inhibition curve with a large enough effect; inconclusive = small, poorly fitted or top-dose-only effect; inactive = no such curve, though single readings can be large or run the other way.

Luciferin 4-monooxygenase (Photinus pyralis), sequence (P08659 whole entry, looked up): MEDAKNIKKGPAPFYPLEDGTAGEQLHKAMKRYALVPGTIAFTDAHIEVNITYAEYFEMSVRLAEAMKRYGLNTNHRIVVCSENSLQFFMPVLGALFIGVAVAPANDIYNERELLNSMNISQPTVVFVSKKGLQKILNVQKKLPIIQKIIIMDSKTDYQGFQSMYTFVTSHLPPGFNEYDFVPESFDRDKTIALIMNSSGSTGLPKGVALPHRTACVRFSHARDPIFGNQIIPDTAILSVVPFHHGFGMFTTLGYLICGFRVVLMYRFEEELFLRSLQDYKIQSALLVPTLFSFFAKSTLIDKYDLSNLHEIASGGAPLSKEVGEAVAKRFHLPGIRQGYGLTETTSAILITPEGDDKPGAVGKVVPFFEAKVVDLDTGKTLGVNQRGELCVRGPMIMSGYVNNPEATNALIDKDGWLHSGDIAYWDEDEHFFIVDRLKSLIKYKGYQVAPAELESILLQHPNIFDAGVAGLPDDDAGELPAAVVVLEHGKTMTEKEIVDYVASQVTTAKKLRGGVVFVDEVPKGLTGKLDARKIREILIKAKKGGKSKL

The assay addresses Luciferin 4-monooxygenase (Photinus pyralis) (UniProt P08659). As to the kind of experiment: FLuc inhibitory activity for the follow-up compounds in a biochemical assay with a commercial detection reagent - BriteliteTM Plus (PerkinElmer). The conditions noted are these: purified FLuc, Britelite Plus luminescence; series mostly up to 38.3 µM. The text has this: NCGC Assay Overview: Firefly (Photinus pyralis) luciferase is one of the most commonly used transcriptional reporters. It is considered one of the more dynamically responsive reporters - that is, responsive to changes in reporter transcription - as it requires no post-translational modifications and is enzymatically active directly after protein synthesis (Wood, 1998). With no endogenous expression in mammalian cells and without the requirement of external excitation, it offers very little background signal, thus generally providing excellent signal to background for most assays. Previous profiling work to determine the prevalence of compounds that affect FLuc enzymatic activity (PubChem AID 411) identified that ~3% of the MLSMR library (then at ~72K) inhibited FLuc (Auld et al., 2008). […] Of the compounds identified in this profile that inhibited FLuc, 151 compounds were selected for further analysis, in an effort to better understand their mode of inhibiting FLuc. The assay described here was to determine the activity of the compounds in a FLuc assay that used a commercial formulation of detection reagent (BriteliteTM Plus; PerkinElmer).
NCGC Assay Protocol Summary: Reagents: Britelite Plus detection reagent; 50mM Tris acetate, pH 7.5; 10nM P. pyralis luciferase (Sigma #L9506) Control compounds used were two known firefly luciferase inhibitors (3-(5-(3-chlorophenyl)-1,2,4-oxadiazol-3-yl)benzoic acid and 5-(2-fluorophenyl)-3-phenyl-1,2,4-oxadiazole), and DMSO. Assay Summary: Three microliters of buffer containing firefly luciferase (final concentrations: 50mM Tris acetate, 10nM P. pyralis luciferase) are dispensed into each well of a Greiner white, solid-bottom 1536-well format plate using a flying reagent dispenser (FRD). These assay plates were then treated with 23nL of compound or DMSO using a Kalypsys pin tool, which allows for delivery of a 12-point intraplate titration of each compound to the assay plate (quantitative HTS), with final compound concentrations ranging from approximately ~38uM to 0.2nM. Three microliters of 2X Britelite Plus detection reagent was then delivered by FRD to each well. Luciferase activity was then measured using a ViewLux CCD imager (PerkinElmer), with an average exposure time of 2-30 seconds (2X binning, medium/high gain).
Consider `COc1ccc2nc(NC(=O)c3cnccn3)sc2c1`, for which the Potency was 2000 nM (active).
With `CCOc1ccc2nc(NC(=O)Cc3cccs3)sc2c1` the entry was “inactive”; with `O=C(Nc1ccc(Cl)cc1-c1nc2ccccc2s1)c1ccco1`, “inactive”; with `Cc1ccc(C(=O)Nc2ccccc2C(=O)O)cc1S(=O)(=O)N1CCCCCC1`, 8950 nM (active).
With `CCOc1ccc(C(=O)Nc2ccccc2C(=O)O)cc1` the figure was 3560 nM (active); with `CCn1c(C)nc2cc(-c3nc4n(n3)Cc3ccccc3-4)ccc21`, 71.1 nM (active); with `Cc1ccc(C(=O)O/N=C(\N)c2ccccn2)cc1`, 28.3 nM (active).
Take `Cc1ccc(C(=O)Nc2cccc(C(=O)O)c2)cc1S(=O)(=O)N1CCOCC1`: the Potency was 11300 nM (active).
With `O=C(O)c1cccc(NC(=O)c2cccc(S(=O)(=O)N3CCc4ccccc4C3)c2)c1` the entry was “inactive”.
With `COc1ccc(C(=O)Nc2ccccc2C(=O)Nc2ccc(C(=O)O)cc2)cc1` the figure was 14200 nM (active); with `O=C(Nc1ccccc1-c1nc2ccccc2s1)c1cccnc1`, “inactive”; with `O=C(Cc1ccccc1)Nc1ccccc1C(=O)Nc1ccc(C(=O)O)cc1`, “inactive”.
With `O=C(Nc1ccc(-c2nc3ccccc3s2)cc1)C1=COCCO1` the figure was 400 nM (active); with `Cc1ccc(C(=O)Nc2ccc(C(=O)O)cc2)cc1S(=O)(=O)NCc1ccccc1`, “inactive”; with `Cc1ccc(NS(=O)(=O)c2ccc(Cl)c(C(=O)Nc3cccc(C(=O)O)c3)c2)cc1`, “inactive”.
`Cc1ccc(S(=O)(=O)N2CCN(C(=O)c3ccccc3-c3nc4ccccc4s3)CC2)c(C)c1`: the Potency entry was “inactive”.
With `C/C(=N\NC(=O)c1ccccc1NC(=O)c1ccc(Cl)cc1)c1ccncc1`, the Potency was 15.9 nM (active).
With `O=C(Nc1ccccc1C(=O)Nc1ccccc1C(=O)O)c1ccccc1` the entry was “inactive”; with `Cc1ccc(C(=O)Nc2cccc(C(=O)O)c2)cc1S(=O)(=O)N1CCCC1`, 2250 nM (active); with `Cc1c(NS(C)(=O)=O)cccc1-c1nc2ccccc2s1`, “inactive”.
For `COc1cc(OC)cc(C(=O)Nc2ccc(-c3nc4ccccc4s3)c(C)c2)c1`, the Potency is 113 nM (active).
`O=C(Nc1ccccc1C(=O)O)c1cccc(NC(=O)c2ccc(Br)o2)c1`: the Potency result was “inactive”.
With `CCCC(=O)Nc1nc2ccc(OCC)cc2s1` the figure was 79.8 nM (active); with `O=C(O)c1cccc(NC(=O)c2ccc(Cl)c(S(=O)(=O)N3CCCCCC3)c2)c1`, 3180 nM (active); with `O=C(Nc1ccccc1C(=O)O)c1cc(S(=O)(=O)Nc2cccc(F)c2)ccc1Cl`, “inactive”.
With `O=C(Nc1ccccc1-c1nc2ccccc2s1)c1ccc(Br)o1` the entry was “inactive”; with `O=C(O)c1ccc(NC(=O)c2cccc(C(=O)Nc3ccc(C(=O)O)cc3)c2)cc1`, “inactive”.
With `CCOC(=O)N1CCN(CC(=O)Nc2nc3ccc(OC)cc3s2)CC1` the entry was “inactive”; with `O=C(O)c1cccc(NC(=O)c2cccc(NC(=O)C3CCCO3)c2)c1` (stereo not given), 11300 nM (active).
In the case of `CC(C)c1ccc(-c2nc3ccccc3s2)cc1`, the Potency was 22.5 nM (active).
With `Nc1ccc(-c2nc3ccc(N)cc3s2)cc1` the figure was 565 nM (active); with `COc1ccc(CC(=O)Nc2cccc(C(=O)Nc3ccccc3C(=O)O)c2)cc1OC`, “inactive”.
With `COc1ccccc1C(=O)Nc1ccc(C(=O)Nc2ccccc2C(=O)O)cc1` the entry was “inactive”.
With `O=C(Nc1ccccc1C(=O)O)c1cccc(NC(=O)c2ccccc2Br)c1` the entry was “inactive”.
As for `Nc1ccc2nc(-c3ccccc3)sc2c1`, the Potency is 634 nM (active).

The values above are taken from PubChem BioAssay AID602474 (National Center for Advancing Translational Sciences (NCATS), 2012).
